# Assay outcomes from PubChem BioAssay.
# Shown are actives, neighbours in structure and some others; about 3.5% of the full set was active somewhere.
# mHTT CaM bind: mutant huntingtin-calmodulin interaction inhibitors – biochemical, AlphaScreen, primary screen; AlphaScreen His-mHTT/GST-CaM binding, luminescence; inhibition, % at 15 µM; 190,000 tested, 3.6% active; AID 1671202, 2021;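 also: 0% = both proteins with DMSO and 100% = one protein alone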
# Pf apPOL block: Pf-apPOL inhibitors, biochemical, fluorescence; 210,000 tested, 0.25% active; Plasmodium falciparum apicoplast DNA polymerase (apPOL); inhibition, % at 10 µM; Recombinant Pf-apPOL, molecular beacon fluorescence, 1.5 h
# Numbers without * were called inactive; i = inactive; / = no result given. Rule as the data show it: active = inhibition above about 50%; inactive = the rest.
SMILES,mHTT CaM bind,Pf apPOL block
COc1ccc(C=CC(=O)c2c(O)cc(C)oc2=O)cc1,-2.9,-9.7
COc1ccc(OC)c(NC(=O)N2CCCC2c2ccccc2C)c1 (centres undefined),19.3,-4.4
Cc1ccc(N(Cc2ccc(C(=O)Nc3ccccc3F)cc2)S(C)(=O)=O)cc1C,10.3,-5.9
CCCCNC(=O)CCn1nnc2ccccc2c1=O,16.0,-5.6
CCCCC1CCC(C(=O)N2CCN(c3ccc(-c4cccnc4)nn3)CC2)CC1 (centres undefined),11.2,-0.5
CCOc1ccc(/C=C2N=C(/C=C/c3ccccc3OC)OC\2=O)cc1,3.0,-1.6
O=C(c1cccs1)N1CCCC(c2ccnc(-c3ccc(F)cc3)n2)C1 (centres undefined),37.8,-6.8
O=C(c1ccc(F)cc1)N1CCCC(c2ccnc(Nc3ccccc3)n2)C1 (centres undefined),27.8,-1.3
CCOc1cc(OCC)cc(C(=O)Nc2ccc(NC(=O)c3ccco3)c(OC)c2)c1,14.0,-0.2
Cc1cc(C)cc(C(=O)N2CCC(c3noc(N)c3C(C)C)CC2)c1,7.2,-3.8
O=[N+]([O-])c1cc(Cl)ccc1NCCCNS(=O)(=O)c1ccccc1,53.0*,-1.1
CCOc1cc(CNc2ccc3c(c2)CCC3)ccc1O,51.4*,1.1
C=CCn1c(=N)n(CC(O)c2ccc(-c3ccccc3)cc2)c2ccccc21 (centres undefined),96.3*,0.2
Cn1c(C(=O)Nc2ccc3c(c2)OCO3)cc2c1CCN(Cc1cccc(F)c1)C2,52.5*,-0.3
CC(C)(CO)NCC(O)Cn1c2ccc(Cl)cc2c2cc(Cl)ccc21 (centres undefined),96.7*,0.0
O=c1[nH]nc(SCc2cccc(Oc3ccccc3)c2)c(=O)[nH]1,7.0,71.6*
Cc1cc(-c2ccccc2)n[nH]1,7.3,82.8*
COCOCCn1cc(CN2CCS(=O)(=O)N(Cc3ccc(-c4cccc(N(C)C)c4)cc3)C(C(C)C)C2=O)nn1 (centres undefined),56.7*,-2.7
Cn1cc(CN2CCC(C(=O)NCCN3CCCCC3)CC2)c2cc(Cl)ccc21,1.4,1.0
CC(C)(C)n1nc2c(c1NC(=O)c1ccco1)CS(=O)C2 (centres undefined),2.0,6.0
COc1ccc(NC(=O)c2c(N)sc3c2CCC3)cc1,37.3,-8.5
Cc1ccc2nc(-c3ccccc3F)cc(C(N)=O)c2c1,6.3,-1.8
CCOc1ccc(/C=C(\C#N)c2nc3ccccc3s2)cc1OC,-12.0,-1.7
O=C(C1CCC1)N1CCN(C2=NN=C(c3cccs3)CS2)CC1,77.8*,-4.6
CC(=O)N1CCN(C(=O)c2cc3cn(C4CC4)cc3s2)CC1,8.4,0.6
SMILES,mHTT CaM bind,Pf apPOL block
CCOc1ncccc1C(=O)Nc1ccc(Cl)cc1,-12.0,-4.0
CC1=NN(c2cccc(Cl)c2)C(=O)/C1=C/c1ccc(F)cc1,8.0,7.4
CC(C)OCCCNC(=O)C(=O)NCc1ccc(F)cc1,-9.4,-12.1
O=C1NC2C3CC4CC(C3)CC2(C4)O1 (centres undefined),/,-3.1
O=C(OCc1cn([C@H]2CN(Cc3cccs3)[C@@H](c3ccc(Cl)cc3)C[C@@H]2O)nn1)c1ccccc1,100.2*,-6.2
Cc1ccc(C(=O)N2CCC(n3nc(-c4ccsc4)ccc3=O)CC2)cc1,100.1*,-0.5
COc1ccc(S(=O)(=O)N=C2C=C(Nc3cccc(C)c3)C(=O)c3ccccc32)cc1,91.0*,-16.3
Fc1ccc(CN2CCc3nc(Nc4ccc5c(c4)OCCO5)ncc3C2)cc1F,52.9*,-3.3
CCNC(=O)CCC(=O)N1CC2CCCN2c2ccccc21 (centres undefined),11.5,-2.6
CCc1cc2c(=O)c(-c3nc4ccccc4n3C)c(C(F)(F)F)oc2cc1O,97.0*,-0.8
CC(=O)NC(c1cccs1)c1ccc2cccnc2c1O (centres undefined),100.0*,2.2
O=C(Nc1nc(-c2ccccn2)cs1)c1nc2ccccc2s1,100.0*,-75.8
COc1ccc(Cl)cc1NC(=O)c1cc2ccccc2oc1=O,4.0,-4.4
CC(=O)Nc1ccc(N2C(=O)CSC2c2ccc3c(c2)OCO3)cc1 (centres undefined),5.0,1.8
O=C(O)c1ccc2c3c1C1C=CCC1CN3CC1CC=CC21 (centres undefined),16.0,11.7
O=C(O)c1cncc(-c2ccccc2)c1,/,79.9*
Cc1cc(C)cc(C(=O)N2CCC(n3c(-c4ccco4)nc4cccnc43)C2)c1 (centres undefined),17.6,-4.0
O=C(O)c1[nH]nc(-c2n[nH]c(C(=O)O)c2[N+](=O)[O-])c1[N+](=O)[O-],-6.5,/
Cc1cccc(CN2CCCn3nc(C(=O)NCc4ccc(N(C)C)cc4)cc3C2=O)c1,54.9*,-0.3
CCn1ccc2c(cc(C(=O)Nc3c(C)cc(C)cc3C)n2C)c1=O,-1.6,1.7
CCc1ccc(N2C(=O)Nc3ccc(Br)cc3C2(O)C(=O)NCCC(C)C)cc1 (centres undefined),3.0,-10.4
COc1ccc(/C=C2\N=C(c3cccc(Cl)c3Cl)OC2=O)cc1,-1.0,1.9
CCC(CC)C(=O)N1CCc2c(c(C(=O)NCc3cccc(C)c3)nn2C)C1,20.9,-2.3
COc1cc2c(cc1OC)C(C(=O)NCc1cccnc1)C1c3ccccc3CCN1C2=O (centres undefined),-5.0,-3.6
Cc1ccc(N=c2oc3ccc(Cl)cc3cc2C(N)=O)cc1,14.0,0.2
SMILES,mHTT CaM bind,Pf apPOL block
COc1cccc(CNc2ncccn2)c1OC,3.6,-1.6
COc1ccc(Br)c(-c2nc(Cc3ccccc3Cl)no2)c1,-92.0,-2.0
O=C(NCCc1ccccc1)c1cccn1Cc1ccc(Cl)cc1,16.0,-22.4
COc1cccc(CNC(=O)N2CC3CCCN3c3ccccc32)c1 (centres undefined),66.4*,-0.5
O=C1OC(c2cc(Cl)ccc2Cl)=N/C1=C\c1ccco1,3.0,85.6*
CC(C)c1ccc(C2Nc3ccc4ncccc4c3C3=C2C(=O)CCC3)cc1 (centres undefined),65.0*,1.3
COc1ccc(OCC2c3cc(OC)c(OC)cc3CCN2C(=O)c2ccc(OC)cc2)cc1 (centres undefined),56.7*,-1.2
Cc1nn(-c2ccccc2)nc1C(=O)ON1C(=O)C2C3C=CC(O3)C2C1=O (centres undefined),/,-72.3
Cc1ccc(O)c(N=Cc2cc3c(cc2[N+](=O)[O-])OCO3)c1,99.0*,-2.8
CC(=O)N1CCN(c2nc3c(s2)CC(C(=O)Nc2ccc4c(c2)CCC4)CC3)CC1 (centres undefined),2.2,-9.7
O=C(Nc1ccc(F)c(Cl)c1)N1CCC(n2c(-c3ccco3)nc3cccnc32)C1 (centres undefined),-3.2,0.7
CCNC(=O)N1CC(C(=O)NCC2CC2)CC(c2ccc(F)c(C)c2)C1 (centres undefined),43.7,9.0
COc1ccc(-c2nc3cc(C)ccc3o2)cc1N,34.0,5.8
COc1cc(/C=C2\C(=O)NN(c3ccc(I)cc3)C2=O)cc(OC)c1O,61.0*,-3.1
COc1cc(S(=O)(=O)NCCOC23CC4CC(CC(C4)C2)C3)c(C)cc1C,-23.0,-1.8
Cc1cccc(C(=O)Nc2c3c(nn2C(C)(C)C)CS(=O)(=O)C3)c1,1.0,-1.0
COc1ccc(CC(=O)N2CCC(Oc3cc(N(C)C)ncn3)C2)cc1 (centres undefined),4.4,-0.8
COc1nn(C)cc1C(=O)Nc1nc(-c2cc3ccccc3o2)cs1,-9.1,-5.5
O=C(c1cc2ccccc2[nH]1)N1CCCN(c2cc(-c3ccc4c(c3)OCO4)[nH]n2)CC1,56.1*,-7.1
N#Cc1nc(-c2cccs2)oc1N1CCN(C(=O)c2ccco2)CC1,-2.2,-2.2
